Rows were chosen to be rich in hits. Some 0.69% of all compounds tested hit in one or more screens of this group.
DTT redox prof = compounds producing H2O2 with reducing agent – biochemical, NIH compound library profiling, artefact control for MLSCN library redox annotation, primary screen | DTT-dependent redox cycling H2O2, phenol red/HRP absorbance; 100% = 100 µM peroxide control, 0% = buffer | activation, % at 10 µM | 200,000 compounds, 0.03% hits | AID 878, 2007;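 active = activation of at least 50% relative to the plate's high and low controls in the primary single-dose screen; inactive = activation below 50%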;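 also: compound incubated with DTT at 0.8 mM final as the reducing agent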
p97 ATPase inh = inhibitors of human p97 ATPase, primary screen, biochemical | recombinant p97 ATPase, Kinase-Glo ATP luminescence, 3 h | Transitional endoplasmic reticulum ATPase (Homo sapiens), P55072 | inhibition, % at 8 µM | 220,000 compounds, 0.42% hits; in the data active = inhibition above about 15%
Target sequence (P55072 whole entry, looked up): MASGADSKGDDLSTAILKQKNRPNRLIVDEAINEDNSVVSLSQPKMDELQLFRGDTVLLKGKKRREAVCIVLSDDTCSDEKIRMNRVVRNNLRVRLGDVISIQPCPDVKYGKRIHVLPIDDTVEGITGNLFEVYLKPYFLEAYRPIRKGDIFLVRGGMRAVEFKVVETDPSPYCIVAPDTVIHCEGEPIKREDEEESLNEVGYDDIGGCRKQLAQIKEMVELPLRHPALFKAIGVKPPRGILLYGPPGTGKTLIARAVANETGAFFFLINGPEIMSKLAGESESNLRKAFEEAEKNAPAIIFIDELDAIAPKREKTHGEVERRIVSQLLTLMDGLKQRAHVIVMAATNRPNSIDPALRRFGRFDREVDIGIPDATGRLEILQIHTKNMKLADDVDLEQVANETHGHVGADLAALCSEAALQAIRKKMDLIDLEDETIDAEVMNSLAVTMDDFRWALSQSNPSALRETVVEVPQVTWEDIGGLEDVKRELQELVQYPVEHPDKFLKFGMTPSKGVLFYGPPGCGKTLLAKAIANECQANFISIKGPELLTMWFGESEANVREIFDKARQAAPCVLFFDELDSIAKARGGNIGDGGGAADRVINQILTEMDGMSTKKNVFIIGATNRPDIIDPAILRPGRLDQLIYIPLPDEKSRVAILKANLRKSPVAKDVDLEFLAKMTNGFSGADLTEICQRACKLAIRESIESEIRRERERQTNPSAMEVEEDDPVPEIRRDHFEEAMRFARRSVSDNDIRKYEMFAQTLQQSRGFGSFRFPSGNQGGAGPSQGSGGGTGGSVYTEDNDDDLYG
UBC9 SUMO inh = inhibitors of in vitro SUMOylation cascade, primary screen, biochemical, HTRF, uHTS | 290,000 compounds, 0.36% hits | SUMO-conjugating enzyme UBC9 (Homo sapiens), P63279 | HTRF SUMOylation assay, SAE1/SAE2 + UBC9 | inhibition, % at 35 µM | AID 2006, 2009; in the data active = inhibition above about 50%, passing the limit was not always enough; inconclusive = no clear call, values can overlap the other calls
PERK inh = block of dimerizer-induced PERK translation repression, primary screen, PERK inhibitor project, CHO PERK-DD cells, SEAP luminescence, HTS | Eukaryotic translation initiation factor 2-alpha kinase 3 (Homo sapiens), Q9NZJ5 | CHO PERK-DD fusion, SEAP luminescence translation reporter | inhibition, % at 5.6 µM | 220,000 compounds, 0.17% hits;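 active = inhibition above the mean inhibition of all tested compounds plus 3 SD, set separately per screening campaign, cut at about 2.9% in these data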;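 also: PERK kinase domain activated by AP20187 dimerizer at 100 nM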
Redox H2O2 DR = confirmation of DTT-dependent redox cycling H2O2 generators; phenol red-HRP absorbance; EC50, µM; 60 compounds, 40% hits; shares compounds with DTT redox prof;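 active = EC50 under a set limit for hydrogen peroxide production with the reducing agent DTT present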
p97 inh conf = p97 ATPase inhibitors, retest, confirmation, biochemical. shares compounds with p97 ATPase inh. recombinant p97 ATPase, Kinase-Glo ATP luminescence. inhibition, % at 8 µM. 760 compounds, 44% hits. AID 1517, 2009;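 active = percent inhibition of p97 ATPase above a set limit, the primary screen's mean plus 3 SD, cut at about 15% in these data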
Of the large screens only hits and unclear results are named; the others gave an inactive call (follow-up assays come after a bar, where shown).

Cc1nn(-c2cccc(Cl)c2)c2c1C(c1ccncc1)C(C#N)=C(N)O2 (stereo not given)	none
Cc1cc(-c2n[nH]c(=S)n2/N=C/C=C/c2ccco2)n[nH]1	p97 ATPase inh 24 (no result: DTT redox prof) | p97 inh conf inactive
CCOc1ccc(NC(=S)Nc2ccc3nsnc3c2)cc1	DTT redox prof 127, p97 ATPase inh 33 | Redox H2O2 DR inactive | p97 inh conf 30
Nc1ccc(Sc2cc(Cl)nc(N)n2)cc1	none
CC1CC(C)(C)NC(=S)N1CCC(=O)N1CCN(c2ccccc2)CC1 (stereo not given)	p97 ATPase inh 15 | p97 inh conf inactive
c1ccc(NC2=Nc3cccc4cccc2c34)cc1	none
C=CCNC(=O)/C(C#N)=C/c1c(C)nn(-c2ccccc2)c1Cl	none
O=C1NNC(c2ccccc2)=N/C1=C\c1ccccc1Cl	p97 ATPase inh 17 (no result: DTT redox prof) | p97 inh conf 18
O=C(CCC(=O)N1CCN(Cc2ccc(F)cc2)CC1)Nc1nnc(C2CCCCC2)s1	none (no result: DTT redox prof, p97 ATPase inh, PERK inh)
O=C(CCCN1C(=O)/C(=C\c2cccs2)SC1=S)Nc1cccc(C(=O)O)c1	none
COc1ccccc1/C=C1/C(=O)N(c2ccccc2)N=C1C	none (no result: DTT redox prof, p97 ATPase inh, PERK inh)
O=C(O)c1cccc(NC2=Nc3cccc4cccc2c34)c1	p97 ATPase inh 16 (no result: DTT redox prof) | p97 inh conf inactive
N#CCCn1[nH]c(-c2ccccc2)cc1=O	p97 ATPase inh 22, UBC9 SUMO inh 69 | p97 inh conf inactive
O=c1cc(-c2ccccc2)[nH]n1-c1nc2ccccc2[nH]1	none
CCOC(=O)C1=C(c2ccccc2)NC(N)=NC1c1ccc(OCc2ccc(Cl)cc2)c(OC)c1 (stereo not given)	p97 ATPase inh 20.2 (no result: DTT redox prof) | p97 inh conf 28.2
Cn1nc(-c2ccc(Cl)cc2)nc2c(=O)n(C)c(=O)nc1-2	DTT redox prof 170, p97 ATPase inh 38 | Redox H2O2 DR 0.89 | p97 inh conf 41
CC(=O)N(/N=C1\Sc2ccccc2C1=O)c1ccccc1C	DTT redox prof 381, p97 ATPase inh 18 | Redox H2O2 DR 19 | p97 inh conf 25
CC1=NN(c2ccccc2)C(=O)/C1=C\c1ccc(Oc2ccc([N+](=O)[O-])cc2[N+](=O)[O-])cc1	p97 ATPase inh 23, UBC9 SUMO inh 95 | p97 inh conf inactive
COC1=C(Nc2ccc(OC)cc2)C(=O)c2ccccc2C1=O	none
N#C/C(=C/c1ccc(Br)o1)C(N)=S	p97 ATPase inh 35 (no result: DTT redox prof) | p97 inh conf 30
O=C(c1cncc(Br)c1)N1CCN(S(=O)(=O)c2ccccc2C(F)(F)F)CC1	none (no result: DTT redox prof, p97 ATPase inh, PERK inh)
O=C1NN(c2ccccc2)C(=O)/C1=C/c1cccs1	none
COc1ccc(CCn2c(N)c(C(=O)NCc3ccco3)c3nc4ccccc4nc32)cc1	p97 ATPase inh 16, UBC9 SUMO inh 100 | p97 inh conf inactive
CCN(CC(=O)NCc1ccc2c(c1)OCO2)S(=O)(=O)c1ccc(F)cc1	none (no result: DTT redox prof, p97 ATPase inh, PERK inh)
O=c1cc(N=Nc2ccc(Cl)cc2)[nH]c(=O)[nH]1	p97 ATPase inh 28 (no result: DTT redox prof) | p97 inh conf 15
CC(CC(=O)O)CC(=O)Nc1nncs1 (stereo not given)	none (no result: DTT redox prof)
COc1ccc(Nc2cc(NCCCO)c([N+](=O)[O-])c3nonc23)cc1	none (no result: DTT redox prof, p97 ATPase inh, PERK inh)
N/C(=N\OC(=O)Cc1ccc(-c2ccccc2)cc1)c1ccccn1	none
C=CCN1C(=O)N(/C=C/C)c2cccc3cccc1c23	p97 ATPase inh 15 | p97 inh conf inactive
O=C(O)c1ccc(NC2=C/C(=N/S(=O)(=O)c3ccccc3)c3ccccc3C2=O)cc1	DTT redox prof 149, p97 ATPase inh 18, UBC9 SUMO inh inconclusive | Redox H2O2 DR 2.7 | p97 inh conf 23
CCn1nc(CC(=O)Nc2nnc(CC(=O)N3CCCC3)s2)c2ccccc2c1=O	none
COc1ccc(N2C(=O)C3C(c4ccc(OC)cc4O)NC(Cc4ccccc4)(C(=O)O)C3C2=O)cc1 (stereo not given)	p97 ATPase inh 18 | p97 inh conf inactive
